# A selection: hits, their analogues and other compounds. The true share with any hit is near 5.3%.
# HCV inh: blocks hepatitis C virus; Huh7.5.1 HCVcc-Cre infection, luciferase reporter, 44 h; Potency, µM (series often up to 41.8 µM), for inactives: top-dose activity change, negative = inhibition, usual class: inhibitors; 340,000 tested, 3.4% active; AID 651820; active = well fitted inhibition curve with a large enough effect; inconclusive = small, poorly fitted or top-dose-only effect, or another doubt; inactive = no such curve, though single readings can be large or run the other way
#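 HCVcc-Cre virus at an moi near 0.5 was added right after compound to cells cultured 4 h from seeding (1,000 cells/well). Luciferase activity was determined 44 h later, 15 min after substrate addition at RT.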
# Vaccinia mCherry: inhibitors of vaccinia virus infection (mCherry reporter signal); Vaccinia virus mCherry reporter infection, fluorescence; Potency, µM (series often up to 36.5 µM), for the others: top-dose activity change, negative = inhibition, hits mostly inhibitors; 310,000 tested, 0.63% active; AID 720579; calls by dose curve; tested in A549 cells; also: nearly all actives have a fitted effect of over 35% in size
# Vaccinia Venus: vaccinia inhibition (Venus reporter); AID 720580; 330,000 tested, 0.46% active; Potency, µM (series often up to 36.5 µM), for the others: top-dose activity change, negative = inhibition, usual class: inhibitors; Vaccinia virus Venus reporter expression, fluorescence; calls by dose curve; tested in A549 cells; also: nearly all actives have a fitted effect of over 30% in size
# FMDV inh: foot and mouth disease virus antiviral activity; FMDV antiviral cell-based qHTS; Potency, µM (highest dose often 57.9 µM), without a hit: at the highest dose activity change, negative = inhibition, most hits filed as inhibitors; 410,000 tested, 1.2% active; calls by dose curve; tested in HEK293T cells; also: read-out not given here; nearly all actives have a fitted effect of over 45% in size
# Lassa entry inh: Lassa virus entry inhibition | 300,000 tested, 1.2% active | AID 540256 | Lassa virus pseudotype entry inhibition, cell reporter | Potency, µM (highest dose often 37.9 µM), for inactives: at the top dose activity change, negative = inhibition, most hits filed as inhibitors; calls by dose curve; tested in HEK293 cells; also: nearly all actives have a fitted effect of over 50% in size
# MARV entry inh: Marburg virus entry inhibition; Potency, µM (doses to about 37.8 µM), for the others: at the highest dose activity change, negative = inhibition, actives largely listed as inhibitors; Marburg virus pseudotyped entry inhibition, cell reporter; 300,000 tested, 1.8% active; calls by dose curve; tested in HEK293 cells
# * = called active by the depositor; i = inactive; ? = inconclusive; · = not tested or not shown; [ ] = dose if it differs, or a comment. % is scaled to controls: 0 for no effect and ±100 for the full control effect; potency is read from the fitted curve at half-maximal effect.
SMILES,HCV inh,Vaccinia mCherry,Vaccinia Venus,FMDV inh,Lassa entry inh,MARV entry inh
CCN(CC)CCNC(=O)c1ccc(NC(=O)c2cn(-c3ccccc3)nc2-c2cccs2)cc1,11.2µM*,·,·,-21.6%,·,·
Cc1sc(NC(=O)c2ccco2)c(C(c2cccnc2)N2CCCC2)c1C (stereo not given),12.6µM*,·,·,1.7%,-26.0%,?
COc1cc(C2c3c(oc4ccccc4c3=O)C(=O)N2Cc2ccc(C)cc2)ccc1O (stereo not given),·,-4.5%,-11.1%,111.3%,-1.0%[46.1 µM],·
CC(C)c1nc(SCC(=O)N2CC(=O)Nc3ccccc32)c2ccccc2n1,?,?,?,15.8µM*,?,?
CN(C)c1ccc(C2C=Cc3ccccc32)c2ccccc12 (stereo not given),·,-13.3%,2.2%,·,·,·
Cc1cc(/C([O-])=C(/C(=S)Nc2ccc(F)cc2)[n+]2ccccc2)c(C)n1-c1ccc(F)cc1,14.1µM*,·,·,-5.7%,-2.1%,10.1%
O=C(c1ccccc1)c1ccc(OCC(O)CN2CCN(S(=O)(=O)N3CCCCC3)CC2)cc1 (stereo not given),?,·,·,14.1µM*,?,-19.6%
CCc1ccc(Nc2n[n+](-c3ccccc3)c(-c3c(Cl)cccc3Cl)s2)cc1,5.62µM*,?,8.91µM*,28.2µM*,·,·
O=S(=O)(c1ccc(Oc2ccc(Br)cc2F)nc1)N1CCCCC1,25.1µM*,·,·,?,-10.5%,?
COc1ccc(C(NC(=O)COc2ccc(C#N)cc2)c2ccc(OC)cc2)cc1,·,32.6%,5.6%,·,·,·
CC1=C(C(=O)OCc2ccc(C)cc2)C(c2cccc(F)c2F)CC(=O)N1 (stereo not given),·,-3.8%,-7.7%,?,6.3%[46.1 µM],-9.3%[46.1 µM]
CCc1cccc(C)c1NC(=O)COC(=O)C1CCN(S(=O)(=O)c2ccccc2)CC1,-5.0%[8.37 µM],-0.8%,-15.8%,-16.2%,4.0%,-3.4%
Cc1nc(NC(=O)c2ccc(Cl)cc2)nc2cc3c(cc12)OCO3,5.9%,-12.3%,-28.2%,-22.0%,6.4%,29.3%
O=c1c(Br)c(N2CCCC2)cnn1-c1ccccc1,9.1%,-20.9%,-13.9%,42.7%,7.2%,6.3%
CCN1CCN(CCCNC(=O)c2cc3c(s2)-c2c(C)cccc2OC3)CC1,·,?,?,0.0%,·,10µM*
Cc1cc(C)c2nc(SCC(=O)N3CC(=O)Nc4ccccc43)c(C#N)cc2c1,7.94µM*,?,?,?,?,?
CCN(CC)S(=O)(=O)c1cccc(NC(=O)CCSc2ccc(Cl)cc2)c1,?,?,?,-24.0%,12.6µM*,?
COc1c(C(CC(C)C)OC(C)=O)ccc2c1C(=O)OCc1cc(C)cc(O)c1O2 (stereo not given),2.51µM*,-25.4%,-20.5%,?,·,·
O=C1CN(C(=O)CSc2nc(-c3ccc(Cl)cc3)cs2)c2ccccc2N1,14.1µM*,?,?,?,-26.3%,?
C=CCN1[C@@H](C(C)C)COCCS1(=O)=O,·,-18.4%,-7.6%,·,·,·
COc1cc([N+](=O)[O-])c2nc(C)ccc2c1[N+](=O)[O-],6.31µM*,-7.7%,-21.2%,-19.8%,-15.7%,?
O=S(=O)(c1ccc(SCCOc2ccc(Br)cc2)nc1)N1CCCC1,5.62µM*,i,-20.4%,-19.2%,-21.1%,?
CC1CCN(CCNC(=O)c2ccc3c(=O)n(Cc4ccc(Cl)cc4)c(=S)[nH]c3c2)CC1,6.31µM*,·,·,?,·,·
CCOc1ccccc1CNC(=O)C1CCN(S(=O)(=O)c2cccc3nonc23)CC1,·,3.5%,-1.4%,-4.5%,1.0%[46.1 µM],·
O=C(Nc1ccc2c(c1)OCO2)c1cc(-c2ccc(Cl)cc2)on1,·,-9.0%,7.5%,0.0%,29.3%[46.1 µM],-5.8%[46.1 µM]
SMILES,HCV inh,Vaccinia mCherry,Vaccinia Venus,FMDV inh,Lassa entry inh,MARV entry inh
Cc1cc(/N=C/C=C2\N(C)c3ccccc3C2(C)C)n(CCC#N)n1,11.2µM*,-23.8%,?,·,-77.8%,?
COCCNC(=O)C1(C)CCCN(C(=O)Cc2ccc3ccccc3c2)C1 (stereo not given),·,-0.1%,2.0%,-7.5%,·,·
COc1cc(C(CCN2CCN(c3ccccc3)CC2)c2c(OC)cc(OC)c3c(C)cc(=O)oc23)cc(OC)c1OC (stereo not given),3.98µM*,-7.8%,-27.8%,-9.8%,·,·
O/N=C(/CI)c1ccc2ccccc2c1,·,-22.4%,-16.9%,·,·,·
CN1/C(=C\C=Nc2ccccc2)C(C)(C)c2ccccc21,-27.7%,-2.6%,36.6%,?,?,?
CCCCCc1cc(=O)oc2c(C(CCN3CCCC(C)C3)c3ccc(N(C)C)cc3)c(OC)cc(OC)c12 (stereo not given),-14.6%,11.2µM*,?,-12.0%,·,·
COc1ccc(C)cc1Nc1n[n+](-c2ccccc2)c(-c2c(Cl)cccc2Cl)s1,-24.3%[8.37 µM],?,10µM*,0.0%,·,·
COc1ccc(-c2cc(C(=O)Nc3c(C)nn(Cc4ccc(Cl)cc4)c3C)no2)cc1,?,·,·,?,-6.4%,23.1µM*
Oc1ccccc1C=NN=C1c2ccccc2-c2ccccc21,8.91µM*,i,-5.1%,44.5%,?,7.8%
Cc1sc(N/N=C/c2ccco2)nc1-c1ccccc1,?,-9.6%,-22.4%,17.6%,20.6µM*,?
CCCCCCCCCCCCCCCC(C)C1=NCCN1 (stereo not given),·,-11.4%,-5.8%,·,·,·
OC(COc1ccccc1)CN1CCCCC1 (stereo not given),26.3%,-28.4%,0.3%,-5.6%,-9.0%,5.9%
CC(=O)OC1C(=O)[C@@]2(C)C(O)CC3OC[C@]3(OC(C)=O)C2C(OC(=O)c2ccccc2)[C@]2(O)CC(OC(=O)C(O)C(NC(=O)c3ccccc3)c3ccccc3)C(C)=C1C2(C)C (stereo not given in full),·,-27.7%,?,-3.9%,·,·
CCC(CO)Oc1cc(NC(=O)c2ccc(OC)cc2)c2ncn(C(C)C)c2c1 (stereo not given),?,-25.6%,-20.9%,-8.0%,·,·
CCCc1nc(SCC(=O)c2ccc(OC)cc2)c2c(=O)n(C)c(=O)n(C)c2n1,13.0%,·,·,·,·,4.5%
COc1ccccc1N1CCN(c2nc(CNC(=O)c3sc(C)nc3C)nc3ccccc23)CC1,·,-16.7%,-12.6%,?,·,·
CCC1(C2CCN(Cc3ccoc3)CC2)NC(=O)N(CC2COc3ccccc3O2)C1=O (stereo not given),·,i,-7.3%,-13.3%,·,·
Cc1ccc(C(=O)N(CCN(C)C)CC2CCCN(Cc3ccccc3F)C2)cc1C (stereo not given),11.2µM*,-8.9%,-24.0%,-21.9%,?,?
Cc1cc(/C=N/O)c(C)n1-c1ccccc1,-1.2%,-14.7%,-18.0%,23.9%,-2.2%[46.1 µM],?
Cc1ccc(CSc2nnc(-c3ccc(NC(=O)CCc4ccccc4)cc3)n2C)cc1,·,-10.1%,-9.1%,·,·,·
COc1ccc(OCC(=O)Nc2ccccc2C(=O)OCc2cc(=O)n3nc(C)sc3n2)cc1,·,-15.9%,-11.8%,20µM*,18.0%[46.1 µM],·
